Laboratory results reported in PubChem BioAssay (Tox21).
Unmarked numbers belong to inactive results. Inconclusive results are not listed. A call without a number means that no potency is given here. Calls of active or inactive are those of the source. Unless noted, calls follow the shape of the full dose curve.

Key:
[1] = Nuclear factor erythroid 2-related factor 2/antioxidant responsive element (Nrf2/ARE) small molecule agonists: luciferase reporter gene qHTS assay in human keratinocytes (AID 1919969); also: nearly all actives have a fitted effect of over 35% in size; also: potency is read from the fitted curve at half-maximal effect
[2] = molecular target: Gonadotropin-releasing hormone receptor (Homo sapiens) (UniProt P30968); assay: Human gonadotropin-releasing hormone receptor (GnRHR) small molecule agonists, calcium flux assay in GnRHR-HEK293 cells (AID 1920063); also: nearly all actives have a fitted effect of over 35% in size
Procedure, shortened: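 Stable human GnRHR HEK293 line. 18 h plating, then calcium dye for 1 h at 37 C. Agonist-mode compound addition from DMSO stocks; fluorescence monitored 3 min.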

[3] = molecular target: KiSS-1 receptor (Homo sapiens) (UniProt Q969F8); assay: Human kisspeptin (KISS1R) small molecule agonists, calcium flux assay in KISS1R-HEK293 cells (AID 1920064; active = well fitted activation curve with a large enough effect in the repeat runs)
Procedure, shortened: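 After overnight (18 h) culture at 37 C/5% CO2, human KISS1R-HEK293 cells received calcium dye for 1 h, then test compound; emission at 540 nm (excitation 480 nm) was tracked for 3 min.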

[4] = G protein-coupled receptor (GPCR) small molecule agonists, calcium flux assay: HEK293 wild type cell line counter screen (AID 1920065)
Procedure, shortened: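 Following 18 h incubation at 37 C/5% CO2, plates got calcium dye for 1 h; compounds, ATP or DMSO were then pinned in and fluorescence followed kinetically (480/540 nm).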

[5] = p53 small molecule agonists, cell-based qHTS assay with rat liver microsomes (AID 1963578)
Procedure, shortened: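 Compound in DMSO added to p53RE-bla cells 5 h post-plating; rat microsomes/NADPH 0.5 mg/mL final; 16 h, 37 C; LiveBLAzer 2 h RT.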

[6] = p53 small molecule agonists, cell-based qHTS assay with human liver microsomes: qHTS cell viability counter screen (AID 1963579); also: nearly all actives have a fitted effect of over 45% in size
Procedure, shortened: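 HLM-supplemented (0.5 mg/mL final) and NADPH-supplemented (0.5 mg/mL final) p53RE-bla cultures, 4,000 cells per well, were dosed with compounds in DMSO for 16 h at 37 C; luminescent ATP detection (CellTiter-Glo, 30 min, room temperature) quantified surviving cells.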

[7] = p53 small molecule agonists, cell-based qHTS assay with rat liver microsomes: qHTS cell viability counter screen (AID 1963580); also: nearly all actives have a fitted effect of over 45% in size
Procedure, shortened: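 Luminescent ATP readout (CellTiter-Glo, 30 min at room temperature) reports viability of p53RE-bla HCT-116 cells after 16 h at 37 C with test compounds under metabolic activation by rat liver microsomes and NADPH at 0.5 mg/mL final each.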

[8] = p53 small molecule agonists, cell-based qHTS assay: qHTS cell viability counter screen (AID 1963581); also: nearly all actives have a fitted effect of over 45% in size
Procedure, shortened: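 qHTS counter screen: 16 h compound exposure at 37 C of p53RE-bla HCT-116 cells (4,000 per well, seeded 5 h prior), cell viability by ATP luminescence.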

[9] = p53 small molecule agonists, cell-based qHTS assay (AID 1963582; active = well fitted activation curve with a large enough effect in the signal ratio in the repeat runs, not every such curve was filed as active; the % refers to the signal ratio; also: potency is read from the fitted curve at half-maximal effect)
Procedure, shortened: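 Measured: fluorescence from cleaved LiveBLAzer substrate. System: p53RE-bla cells, 16 h compound treatment at 37 C, 2 h substrate step at room temperature.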

[10] = molecular target: 5-hydroxytryptamine receptor 2A (Homo sapiens) (UniProt P28223); assay: 5-hydroxytryptamine receptor 2A (HTR2A) small molecule agonists, cell-based qHTS assay (AID 1963587); also: nearly all actives have a fitted effect of over 30% in size
Procedure, shortened: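 HTR2A-CHO cells, plated 18 h at 37 C/5% CO2, dye-loaded 1 h at 37 C; compounds in DMSO added by pin tool (agonist mode). Intracellular calcium flux read as kinetic fluorescence on FDSS over 2 min at 1 s intervals.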

[11] = molecular target: Muscarinic acetylcholine receptor M1 (Homo sapiens) (UniProt P11229); assay: Cholinergic receptor muscarinic 1 (CHRM1) small molecule antagonists, cell-based qHTS assay (AID 1963588); also: nearly all actives have a fitted effect of over 40% in size; also: potency is read from the fitted curve at half-maximal effect
Procedure, shortened: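 Compounds were tested at 15 concentrations in three independent runs. Dye-loaded CHRM1-CHO cells were exposed 5 min at room temperature before stimulation by acetylcholine added at 50nM. Intracellular calcium was read kinetically on FDSS for 3 min.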

[12] = molecular target: Muscarinic acetylcholine receptor M1 (Homo sapiens) (UniProt P11229); assay: Cholinergic receptor muscarinic 1 (CHRM1) small molecule agonists, cell-based qHTS assay (AID 1963589); also: nearly all actives have a fitted effect of over 35% in size
Procedure, shortened: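 Kinetic fluorescence (1 s intervals) of calcium-sensitive dye in human M1 CHO cells after compound addition; cells pre-incubated 18 h at 37 C/5% CO2 and dye-loaded 1 h.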

[13] = cAMP Responsive Elements (CRE) small molecule agonists, cell-based qHTS assay (AID 1963590)
Procedure, shortened: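 Test agents in DMSO were incubated 3 h at 37 C/5% CO2 with CRE-bla HEK 293T cells seeded 18 h earlier; LiveBLAzer B/G FRET substrate was added and read after 2 h at room temperature.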

[14] = cAMP Responsive Elements (CRE) small molecule antagonists, cell-based qHTS assay (AID 1963591; active = well fitted inhibition curve with a large enough effect in the signal ratio in the repeat runs, not every such curve was filed as active; the % refers to the signal ratio)
Procedure, shortened: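 Reporter line CRE-bla HEK 293T in dialyzed-FBS DMEM; cells preincubated 18 h, treated 3 h with compound plus NKH477 (0.25 uM final); LiveBLAzer FRET, 2 h RT.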

[15] = molecular target: Beta-2 adrenergic receptor (Homo sapiens) (UniProt P07550); assay: Adrenergic beta2 receptor (ADRB2) small molecule antagonists, cell-based qHTS assay (AID 1963592); also: series mostly up to about 92 µM; nearly all actives have a fitted effect of over 50% in size
Procedure, shortened: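 Assay format: CHO-ADRB2 cells, 18-20hr seeding at 37C/5% CO2, then compound plus 1nM isoproterenol agonist mix for 0.5hr RT. Homogeneous time-resolved fluorescence cAMP detection after 1hr, expressed as 665/615 nm ratio.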

[16] = molecular target: Beta-2 adrenergic receptor (Homo sapiens) (UniProt P07550); assay: Adrenergic beta2 receptor (ADRB2) small molecule agonists, cell-based qHTS assay (AID 1963593);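 also: CHO cells stably overexpressing human ADRB2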
Procedure, shortened: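 CHO cells stably over-expressing ADRB2 were plated overnight at 37C, then dosed with compounds plus a stimulation mix containing 100uM IBMX and 25uM Ro-20-1724 for 0.5hr at room temperature. cAMP was measured by HTRF competition, 1hr.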

[17] = molecular target: D(2) dopamine receptor (Homo sapiens) (UniProt P14416); assay: Dopamine D2 receptor (DRD2) small molecule agonists, cell-based qHTS assay (AID 1963594); also: nearly all actives have a fitted effect of over 35% in size
Procedure, shortened: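 HEK293 cells stably expressing DRD2 were cultured 24 h at 37 C, then given Ro20-1724 (0.1 mM final) and compounds for 10 min at room temperature. NKH477 (200nM) was then added for 30 min. cAMP was read by HTRF.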

[18] = molecular target: D(2) dopamine receptor (Homo sapiens) (UniProt P14416); assay: Dopamine D2 receptor (DRD2) small molecule antagonists, cell-based qHTS assay (AID 1963595; active = well fitted inhibition curve with a large enough effect in the signal ratio in the repeat runs, with a control signal flat; the % refers to the signal ratio)
Procedure, shortened: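 HTRF cAMP read-out at 665 and 620 nm emission (340 nm excitation). Antagonist mode: compounds were tested against 12 nM quinpirole in DRD2-HEK293 cells, with 200 nM NKH477 raising cAMP and 0.1 mM Ro20-1724 blocking its breakdown.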

[19] = p53 small molecule agonists, cell-based qHTS assay with human liver microsomes (AID 1963577);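 also: p53 response element beta-lactamase reporter cells with liver microsomes plus NADPH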
Procedure, shortened: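 Reporter activation was measured by LiveBLAzer fluorescence intensity in p53RE-bla cells, which had been exposed to compounds for 16 h at 37 C alongside 0.5 mg/mL human liver microsomes and 0.5 mg/mL NADPH (final concentrations).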

[20] = molecular target: 5-hydroxytryptamine receptor 2A (Homo sapiens) (UniProt P28223); assay: 5-hydroxytryptamine receptor 2A (HTR2A) small molecule antagonists, cell-based qHTS assay (AID 1963586); also: nearly all actives have a fitted effect of over 45% in size
Procedure, shortened: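 CHO cells stably expressing human HTR2A were plated for 18 h at 37 C, then loaded with calcium dye for 1 h. Compounds were preincubated 5 min at room temperature before DOI (4 nM solution) was added. Kinetic fluorescence was read for 3 min.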

Chain of Beta-2 adrenergic receptor (Homo sapiens) (P07550 whole entry, looked up): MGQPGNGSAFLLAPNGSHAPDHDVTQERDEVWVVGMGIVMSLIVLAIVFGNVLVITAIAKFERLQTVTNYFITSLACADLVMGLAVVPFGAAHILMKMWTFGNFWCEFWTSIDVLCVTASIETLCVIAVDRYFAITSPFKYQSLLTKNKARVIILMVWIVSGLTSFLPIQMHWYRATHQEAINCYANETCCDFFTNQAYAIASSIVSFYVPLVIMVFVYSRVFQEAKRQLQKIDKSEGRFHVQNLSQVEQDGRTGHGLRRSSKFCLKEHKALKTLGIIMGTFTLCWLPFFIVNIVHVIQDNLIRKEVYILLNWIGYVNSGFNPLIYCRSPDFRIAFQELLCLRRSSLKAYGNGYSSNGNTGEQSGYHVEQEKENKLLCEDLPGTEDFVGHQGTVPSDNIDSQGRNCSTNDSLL
Chain of KiSS-1 receptor (Homo sapiens) (Q969F8 whole entry, looked up): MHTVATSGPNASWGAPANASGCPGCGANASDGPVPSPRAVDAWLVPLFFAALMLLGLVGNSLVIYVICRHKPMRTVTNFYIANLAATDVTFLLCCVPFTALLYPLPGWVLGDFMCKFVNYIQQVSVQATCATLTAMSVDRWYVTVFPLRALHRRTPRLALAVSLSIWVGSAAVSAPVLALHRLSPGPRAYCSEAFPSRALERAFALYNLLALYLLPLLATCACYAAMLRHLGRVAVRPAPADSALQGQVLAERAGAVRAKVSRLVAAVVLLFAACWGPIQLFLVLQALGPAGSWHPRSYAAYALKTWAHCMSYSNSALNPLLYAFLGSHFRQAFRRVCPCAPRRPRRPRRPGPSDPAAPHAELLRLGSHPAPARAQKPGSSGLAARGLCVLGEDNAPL
Chain of D(2) dopamine receptor (Homo sapiens) (P14416 whole entry, looked up): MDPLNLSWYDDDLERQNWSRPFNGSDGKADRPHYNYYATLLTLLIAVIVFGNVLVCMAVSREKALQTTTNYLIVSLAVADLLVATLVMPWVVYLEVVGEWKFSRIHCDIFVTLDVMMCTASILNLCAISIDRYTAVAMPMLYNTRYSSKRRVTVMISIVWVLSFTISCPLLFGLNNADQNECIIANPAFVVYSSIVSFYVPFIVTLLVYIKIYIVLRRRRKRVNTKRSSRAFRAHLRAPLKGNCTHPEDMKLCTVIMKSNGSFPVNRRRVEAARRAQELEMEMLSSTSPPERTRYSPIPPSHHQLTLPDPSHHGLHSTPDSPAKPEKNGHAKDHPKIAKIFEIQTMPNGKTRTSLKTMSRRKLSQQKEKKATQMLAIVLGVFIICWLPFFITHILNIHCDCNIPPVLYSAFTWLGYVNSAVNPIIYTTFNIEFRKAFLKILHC
Chain of 5-hydroxytryptamine receptor 2A (Homo sapiens) (P28223 whole entry, looked up): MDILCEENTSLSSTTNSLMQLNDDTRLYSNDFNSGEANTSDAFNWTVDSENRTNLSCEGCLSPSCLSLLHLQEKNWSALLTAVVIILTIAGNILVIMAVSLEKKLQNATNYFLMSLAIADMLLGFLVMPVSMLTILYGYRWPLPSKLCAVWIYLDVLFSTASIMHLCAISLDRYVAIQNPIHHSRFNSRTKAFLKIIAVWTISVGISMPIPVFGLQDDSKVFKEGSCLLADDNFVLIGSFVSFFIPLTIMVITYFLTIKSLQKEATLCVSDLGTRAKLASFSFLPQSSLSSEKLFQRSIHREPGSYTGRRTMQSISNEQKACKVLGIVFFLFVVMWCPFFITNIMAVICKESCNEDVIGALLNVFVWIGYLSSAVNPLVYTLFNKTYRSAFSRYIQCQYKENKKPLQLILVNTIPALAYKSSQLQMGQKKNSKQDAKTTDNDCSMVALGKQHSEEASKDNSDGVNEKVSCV
Chain of Gonadotropin-releasing hormone receptor (Homo sapiens) (P30968 whole entry, looked up): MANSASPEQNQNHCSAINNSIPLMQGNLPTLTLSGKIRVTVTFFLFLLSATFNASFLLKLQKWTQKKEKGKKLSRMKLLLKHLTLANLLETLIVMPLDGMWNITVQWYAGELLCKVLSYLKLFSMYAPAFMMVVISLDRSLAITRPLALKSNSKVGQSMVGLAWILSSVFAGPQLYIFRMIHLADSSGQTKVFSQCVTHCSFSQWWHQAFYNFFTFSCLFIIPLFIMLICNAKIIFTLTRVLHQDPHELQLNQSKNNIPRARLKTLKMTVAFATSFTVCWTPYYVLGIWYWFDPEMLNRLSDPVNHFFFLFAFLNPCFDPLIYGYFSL
Chain of Muscarinic acetylcholine receptor M1 (Homo sapiens) (P11229 whole entry, looked up): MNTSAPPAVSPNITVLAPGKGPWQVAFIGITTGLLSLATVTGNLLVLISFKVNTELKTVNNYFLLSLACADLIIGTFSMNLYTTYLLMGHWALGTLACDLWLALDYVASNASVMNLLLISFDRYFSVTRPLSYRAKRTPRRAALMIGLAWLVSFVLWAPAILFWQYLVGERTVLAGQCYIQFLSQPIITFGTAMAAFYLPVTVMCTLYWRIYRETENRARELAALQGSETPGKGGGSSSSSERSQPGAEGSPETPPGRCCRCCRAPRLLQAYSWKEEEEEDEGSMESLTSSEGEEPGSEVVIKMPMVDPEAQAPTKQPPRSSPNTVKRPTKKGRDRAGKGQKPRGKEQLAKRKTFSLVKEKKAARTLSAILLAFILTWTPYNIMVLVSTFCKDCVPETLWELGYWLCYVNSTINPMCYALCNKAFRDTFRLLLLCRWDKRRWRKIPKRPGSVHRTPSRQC

| SMILES | Potency [1] | Potency [2] | outcome [3] | outcome [4] | Potency [5] | Potency [6] | Potency [7] | Potency [8] | Potency [9] | Potency [10] | Potency [11] | Potency [12] | Potency [13] | Potency [14] | Potency [15] | Potency [16] | Potency [17] | Potency [18] | Potency [19] | Potency [20] |
| --- | --- | --- | --- | --- | --- | --- | --- | --- | --- | --- | --- | --- | --- | --- | --- | --- | --- | --- | --- | --- |
| CN1Cc2cc(C(=O)N3CCC(C4CCNCC4)CC3)ccc2N[C@@H](CC(=O)O)C1=O | inactive | inactive | inactive | inactive | inactive | inactive | inactive | inactive | inactive | inactive | 1.63 µM (active) | inactive | inactive | inactive | inactive | inactive | inactive | inactive | – | – |
| CC(=O)NO | inactive | inactive | inactive | inactive | inactive | – | inactive | – | – | inactive | inactive | inactive | inactive | inactive | inactive | inactive | inactive | inactive | inactive | inactive |
| CN(C)CCN(Cc1ccsc1)c1ccccn1 | inactive | inactive | inactive | inactive | inactive | inactive | inactive | – | inactive | inactive | inactive | inactive | inactive | inactive | inactive | inactive | inactive | inactive | inactive | – |
| CO[C@@H]1[C@@H](OC(N)=O)[C@@H](O)[C@H](Oc2ccc3c(O)c(NC(=O)c4ccc(O)c(CC=C(C)C)c4)c(=O)oc3c2C)OC1(C)C | inactive | inactive | inactive | inactive | inactive | inactive | – | inactive | inactive | inactive | inactive | inactive | inactive | inactive | inactive | – | inactive | inactive | inactive | inactive |
| O[C@@H]1CO[C@H]2[C@@H]1OC[C@@H]2O | inactive | inactive | inactive | inactive | inactive | – | inactive | inactive | inactive | inactive | inactive | inactive | – | inactive | inactive | inactive | inactive | inactive | inactive | – |
| COc1cc2c(N3CCN(C(=O)Nc4ccc(OC(C)C)cc4)CC3)ncnc2cc1OCCCN1CCCCC1 | inactive | inactive | inactive | inactive | inactive | – | inactive | inactive | inactive | inactive | inactive | inactive | – | inactive | inactive | – | inactive | – | inactive | inactive |
| C1CCN(CN2CCCCC2)CC1 | inactive | inactive | inactive | inactive | – | – | inactive | – | inactive | inactive | inactive | inactive | inactive | inactive | inactive | – | – | inactive | inactive | – |
| CC(=O)OC[C@H]1O[C@@H](n2ncc(=O)[nH]c2=O)[C@H](OC(C)=O)[C@@H]1OC(C)=O | inactive | inactive | inactive | inactive | – | inactive | inactive | inactive | 0.5 µM (active) | – | – | – | inactive | inactive | inactive | inactive | inactive | inactive | inactive | – |
| C[Si](NC1CCCCC1)(NC1CCCCC1)NC1CCCCC1 | inactive | inactive | inactive | inactive | inactive | inactive | – | inactive | – | inactive | inactive | – | – | – | inactive | inactive | – | inactive | inactive | inactive |
| CCCn1cnc2c1c(=O)n(CCCCC(C)=O)c(=O)n2C | inactive | inactive | inactive | inactive | inactive | inactive | inactive | inactive | – | inactive | inactive | inactive | – | – | inactive | inactive | inactive | inactive | inactive | inactive |
| COc1ncnc(NS(=O)(=O)c2ccc(N)cc2)c1OC | inactive | inactive | inactive | inactive | inactive | inactive | – | inactive | inactive | – | – | – | inactive | inactive | inactive | inactive | inactive | inactive | inactive | – |
| Cc1c(NC(C)C)c(=O)n(-c2ccccc2)n1C | inactive | inactive | inactive | inactive | – | inactive | inactive | inactive | inactive | inactive | inactive | inactive | inactive | – | inactive | – | inactive | inactive | inactive | inactive |
| CC(C)c1ccc2sc3ccccc3c(=O)c2c1 | 68.6 µM (active) | inactive | inactive | inactive | inactive | – | – | inactive | inactive | inactive | inactive | inactive | – | – | inactive | – | inactive | – | inactive | inactive |
| O=c1c2ccccc2nnn1CCl | inactive | inactive | inactive | inactive | – | inactive | inactive | inactive | inactive | – | inactive | inactive | – | inactive | inactive | inactive | – | inactive | inactive | – |
